Test results reported in PubChem BioAssay AID1159580 (chemical genetic matrix, 2015).
Where “and” joins values, the source holds several entries; their conditions need not be identical. Equal entries are not always repeated. The whole screen tested about 5,500 compounds, of which about 2,000 (36%) were called active. About 18% were inconclusive and are not listed. Rule as the data show it: active = normalized growth mostly below about 0.91 (no sharp cut-off); inconclusive = no clear call, values can overlap the other calls; inactive = mostly above about 0.92. This is one part of the list.

Assay: chemical genetic growth profiling, strain panel (AID 1159580);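 also: tested at 20 µM; growth read once vehicle control cultures reached saturation at 30 °C; 1 = growth at the plate median or of vehicle wells; lower values mean less growth of the strain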
Settings: S. cerevisiae deletion strains, growth OD

Measured: normalized growth

Oc1c(Cl)cc(Cl)c2cccnc12
active: locus YAL013W, strain DEP1, stronger effect = lower value 0.0554 | locus YAL021C, strain ccr4, stronger effect = lower value 0.0642 | locus YAL026C, strain drs2, stronger effect = lower value 0.0607 | locus YAL030W, strain snc1, stronger effect = lower value 0.0606 | locus YBL061C, strain skt5, stronger effect = lower value 0.0718 | locus YBR009C, strain hhf1, stronger effect = lower value 0.0665 | locus YBR021W, strain FUR4, stronger effect = lower value 0.0914 | locus YBR023C, strain chs3, stronger effect = lower value 0.0713 | locus YBR171W, strain sec66, stronger effect = lower value 0.083 | locus YBR229C, strain ROT2, stronger effect = lower value 0.0477 | locus YBR231C, strain swc5, stronger effect = lower value 0.0819 | locus YBR279W, strain paf1, stronger effect = lower value 0.064 | locus YCL011C, strain gbp2, stronger effect = lower value 0.0637 | locus YCL016C, strain dcc1, stronger effect = lower value 0.0656 | locus YCL029C, strain bik1, stronger effect = lower value 0.0628 | locus YCL061C, strain MRC1, stronger effect = lower value 0.0645 | locus YCL069W, strain vba3, stronger effect = lower value 0.0656 | locus YCR088W, strain abp1, stronger effect = lower value 0.0623 | locus YDL005C, strain med2, stronger effect = lower value 0.0757 | locus YDL035C, strain GPR1, stronger effect = lower value 0.0525 | locus YDL040C, strain nat1, stronger effect = lower value 0.0611 | locus YDL074C, strain BRE1, stronger effect = lower value 0.0827 | locus YDL101C, strain DUN1, stronger effect = lower value 0.0602 | locus YDL134C, strain PPH21, stronger effect = lower value 0.0491 | locus YDL185W, strain tfp1, stronger effect = lower value 0.0641 | locus YDL192W, strain arf1, stronger effect = lower value 0.0659 | locus YDR001C, strain nth1, stronger effect = lower value 0.0589 | locus YDR069C, strain doa4, stronger effect = lower value 0.0663 | locus YDR101C, strain arx1, stronger effect = lower value 0.0587 | locus YDR137W, strain rgp1, stronger effect = lower value 0.113 | locus YDR150W, strain NUM1, stronger effect = lower value 0.0572 | locus YDR159W, strain sac3, stronger effect = lower value 0.0885 | locus YDR162C, strain NBP2, stronger effect = lower value 0.0476 | locus YDR195W, strain ref2 0.117 | locus YDR297W, strain sur2, stronger effect = lower value 0.067 | locus YDR318W, strain mcm21, stronger effect = lower value 0.0673 | locus YDR334W, strain swr1, stronger effect = lower value 0.0629 | locus YDR335W, strain msn5, stronger effect = lower value 0.0654 | locus YDR388W, stronger effect = lower value 0.0609 | locus YDR392W, strain spt3, stronger effect = lower value 0.0726 | locus YDR502C, strain sam2, stronger effect = lower value 0.0656 | locus YEL003W, strain gim4, stronger effect = lower value 0.0637 | locus YEL037C, strain rad23, stronger effect = lower value 0.0639 | locus YEL061C, strain CIN8 (second series), stronger effect = lower value 0.0636 | locus YEL061C, strain CIN8, stronger effect = lower value 0.0482 | locus YER015W, strain faa2, stronger effect = lower value 0.0692 | locus YER016W, strain bim1, stronger effect = lower value 0.0695 | locus YER110C, stronger effect = lower value 0.08 | locus YER111C, strain swi4, stronger effect = lower value 0.0742 | locus YER155C, strain BEM2 (second series), stronger effect = lower value 0.0894 | locus YER155C, strain BEM2, stronger effect = lower value 0.0642 | locus YER167W, strain BCK2, stronger effect = lower value 0.0516 | locus YFR010W, strain ubp6, stronger effect = lower value 0.0659 | locus YGL078C, strain dbp3, stronger effect = lower value 0.0639 | locus YGL086W, strain mad1, stronger effect = lower value 0.0594 | locus YGL167C, strain pmr1, stronger effect = lower value 0.0827 | locus YGL173C, strain kem1, stronger effect = lower value 0.076 | locus YGL227W, strain vid30, stronger effect = lower value 0.0665 | locus YGL240W, strain doc1, stronger effect = lower value 0.0841 | locus YGL248W, strain PDE1, stronger effect = lower value 0.0454 | locus YGL253W, strain hxk2, stronger effect = lower value 0.0551 | locus YGR078C, strain PAC10, stronger effect = lower value 0.0521 | locus YGR135W, strain pre9, stronger effect = lower value 0.0748 | locus YGR229C, strain SMI1, stronger effect = lower value 0.0589 | locus YGR252W, strain gcn5, stronger effect = lower value 0.158 | locus YHR013C, strain ard1, stronger effect = lower value 0.111 | locus YHR027C, strain rpn1, stronger effect = lower value 0.0681 | locus YHR030C, strain SLT2, stronger effect = lower value 0.0506 and 0.116 | locus YHR079C, strain IRE1 (second series), stronger effect = lower value 0.0598 | locus YHR079C, strain IRE1, stronger effect = lower value 0.119 | locus YHR094C, strain hxt1, stronger effect = lower value 0.0629 | locus YHR129C, strain ARP1, stronger effect = lower value 0.0524 | locus YHR142W, strain chs7, stronger effect = lower value 0.0684 | locus YHR200W, strain rpn10, stronger effect = lower value 0.066 | locus YIL066C, strain RNR3, stronger effect = lower value 0.0479 | locus YIL073C, strain SPO22, stronger effect = lower value 0.128 | locus YIL125W, strain kgd1, stronger effect = lower value 0.0656 | locus YIR030C, strain dcg1, stronger effect = lower value 0.0607 | locus YJL092W, strain hpr5, stronger effect = lower value 0.0625 | locus YJL095W, strain BCK1 (second series), stronger effect = lower value 0.0621 | locus YJL095W, strain BCK1, stronger effect = lower value 0.0584 and 0.118 | locus YJL115W, strain asf1, stronger effect = lower value 0.0757 | locus YJL129C, strain trk1, stronger effect = lower value 0.089 | locus YJL134W, strain LCB3, stronger effect = lower value 0.0493 | locus YJL154C, strain vps35, stronger effect = lower value 0.0617 | locus YJL164C, strain tpk1, stronger effect = lower value 0.062 | locus YJL166W, strain qcr8, stronger effect = lower value 0.0623 | locus YJL168C, strain set2, stronger effect = lower value 0.0626 | locus YJL187C, strain SWE1 (second series), stronger effect = lower value 0.0481 | locus YJL187C, strain SWE1, stronger effect = lower value 0.0669 | locus YJR043C, strain POL32, stronger effect = lower value 0.0614
